Measured values taken from PubChem BioAssay (NCATS).
Inconclusive results are not listed. The source made the active and inactive calls. Calls follow the shape of the dose curve; as a rule, active = well fitted inhibition curve with a large enough effect; inconclusive = small, poorly fitted or top-dose-only effect; inactive = flat fitted curve, though single readings scatter. Where a SMILES comes first, the peptide text is derived from it. [ ]: non-standard residue; d: D form. PhLac = O=C(O)[CH](O)Cc1ccccc1; NMeV = CN[CH](C(=O)O)C(C)C

What follows are compounds tested against Calcium and integrin-binding protein 1 (Homo sapiens) (UniProt Q99828) (assay: Primary qHTS for Identification of Calcium Integrin Binding Protein 1 (CIB1) Competitor (AID 1508620; also: top concentration of the series differs between compounds)). Details: CIB1-GST / FITC-alphaIIb peptide fluorescence polarization; series mostly up to 57.7 µM; activity change, negative = inhibition: at the top concentration.
Calcium and integrin-binding protein 1 (Homo sapiens), sequence (Q99828 whole entry, looked up): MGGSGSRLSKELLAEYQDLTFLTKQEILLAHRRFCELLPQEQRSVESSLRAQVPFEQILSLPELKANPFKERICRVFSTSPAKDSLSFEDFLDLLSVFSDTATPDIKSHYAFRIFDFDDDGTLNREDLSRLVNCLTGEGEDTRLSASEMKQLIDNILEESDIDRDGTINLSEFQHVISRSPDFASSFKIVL
How it was run: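 Fluorescence polarization competition: GST-tagged CIB1 (1 uM final) preincubated with compound 15 min at room temperature, then FITC-labelled alphaIIb peptide (100 nM final) added. After 15 min at room temperature, polarization read at Ex 480/Em 540.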
% is scaled to controls: 0 for no effect and ±100 for the full control effect.

Row | SMILES | activity change, negative = inhibition | Potency
1 | C=C1CC[C@H]2[C@@](C)(CCC(O)[C@@]2(C)CO)[C@@H]1C/C=C(/C(=O)O)C(O)CO (stereo partly drawn) | -7.22% (inactive) | 
2 | CNC(=O)[C@H]1O[C@@H](n2cnc3c(NCc4ccc(N)c(I)c4)ncnc32)[C@H](O)[C@@H]1O | -2.33% [at 30.2 µM] (inactive) | 
3 | CC(C)C1(O[C@@H]2O[C@H](CO)[C@@H](O)[C@H](O)[C@H]2O)CC=C(CO)CC1 (stereo partly drawn) | -1.87% (inactive) | 
4 | O=C(Nc1cccnn1)N1CCC(=Cc2cccc(Oc3ccc(C(F)(F)F)cn3)c2)CC1 |  | inactive
5 | C/C(=C\CO)CC/C=C(\C)C(=O)O[C@H]1[C@H](OC2OC=C(C(=O)O)C3CCC(C)(O)C23)O[C@H](CO)[C@@H](O)[C@@H]1O (stereo partly drawn) | -0.508% (inactive) | 
6 | COc1c2c(c(C)c3c1C(=O)OC3)O[C@@]1(C)C[C@@H](O)[C@]34O[C@](OC)(CC[C@]3(C)[C@H]1C2)OC4(C)C | -4.67% (inactive) | 
7 | O=C1[C@H](O[C@@H]2O[C@H](CO)[C@@H](O)[C@H](O)[C@H]2O)Oc2ccccc2N1O | 0.884% (inactive) | 
8 | CC(=O)C1CCC2(C)C3=C(CCC12C)C1(C)CCC(=O)C(C)(C)C1CC3 (stereo not drawn) | -2.08% (inactive) | 
9 | O=C(O[C@@H]1O[C@H](CO)[C@@H](O)[C@H](O)[C@H]1O)c1c(O)cc(O)cc1/C=C/c1ccccc1 | -0.616% (inactive) | 
10 | COc1cccc(-n2nc(C(=O)O)cc2-c2ccc(C3CCCCC3)c(Cl)c2)c1 | -3.91% [at 114 µM] (inactive) | 
11 | CC1CCC2C(C)(C)C(O)CCC2(C)C12Cc1c(O)cc3c(c1O2)C(N)=NC3 (stereo not drawn) | 2.43% (inactive) | 
12 | CC(O)C(O)/C=C/C=C/C(=O)O[C@@H]1C=C2COC(=O)[C@]2(O)[C@@]2(C)CCCC(C)(C)C12 (stereo partly drawn) | 2.57% (inactive) | 
13 | O=S(=O)(NC1CCNCC1)c1cc(S(=O)(=O)c2ccccc2)ccc1C(F)(F)F | -5.71% [at 114 µM] (inactive) | 
14 | COc1c(C(CC(C)C)OC(C)=O)ccc(Oc2c(O)cc(C)cc2/C=C/C(C)=O)c1C(=O)O (stereo not drawn) | -18.5% (inactive) | 
15 | CC(C)CC1(C(=O)OCc2ccc(O[C@@H]3O[C@H](CO)[C@@H](O)[C@H](O)[C@H]3O)cc2)CC(=O)OC(C(=O)O)CC(=O)OCC2OC(O1)C(OC(=O)/C=C/c1ccc(O)cc1)C(O)C2O (stereo partly drawn) | 2.29% [at 30.2 µM] (inactive) | 
16 | COc1ccc(/C=C/C(=O)O[C@@H]2[C@@H](O)[C@H](C)O[C@@H](OC3C4C=COC(O[C@@H]5O[C@H](CO)[C@@H](O)[C@H](O)[C@H]5O)C4C4(CO)OC34)[C@@H]2O)cc1OC (stereo partly drawn) | 2.85% [at 30.2 µM] (inactive) | 
17 | C[C@@H]1C(=O)O[C@H]2[C@H]1CC[C@@]1(C)C(=O)C=C[C@](C)(O)[C@H]21 | 2.36% [at 114 µM] (inactive) | 
18 | CCOC(=O)c1c(C)nn(-c2cccc([N+](=O)[O-])c2)c1C | 4.91% [at 114 µM] (inactive) | 
19 | C[C@@H]1O[C@@H](OC[C@H]2O[C@@H](OCCc3ccccc3)[C@H](O)[C@@H](O)[C@@H]2O)[C@H](O)[C@H](O)[C@H]1O | 4.77% (inactive) | 
20 | C[C@@H](Nc1cc(NS(=O)(=O)N2CCC2)nc(SCc2cccc(F)c2F)n1)[C@@H](O)CO | -2.2% [at 114 µM] (inactive) | 
21 | Clc1ccc2c(c1)C1=NCCN1c1c(-c3noc(C4CC4)n3)ncn1-2 | -7.06% [at 114 µM] (inactive) | 
22 | C[C@@H]1O[C@@H](O[C@H]2[C@H](O)[C@@H](C(=O)O)O[C@@H](O[C@H]3CC[C@@]4(C)C(CC[C@]5(C)C4CC=C4C6CC(C)(C)CC[C@]6(C(=O)O)CC[C@]45C)C3(C)C)[C@@H]2O[C@@H]2O[C@H](CO)[C@@H](O)[C@H](O)[C@H]2O)[C@H](O)[C@H](O)[C@H]1O (stereo partly drawn) | 2.54% [at 30.2 µM] (inactive) | 
23 | CC1=CC[C@]2(C(=O)O[C@@H]3O[C@H](CO[C@@H]4O[C@H](CO)[C@@H](O[C@@H]5O[C@@H](C)[C@H](O)[C@@H](O)[C@H]5O)[C@H](O)[C@H]4O)[C@@H](O)[C@H](O)[C@H]3O)CC[C@]3(C)C(CCC4[C@@]5(C)C[C@@H](O)[C@H](O)[C@@](C)(CO)C5CC[C@]43C)C2C1C (stereo partly drawn) | -0.144% [at 30.2 µM] (inactive) | 
24 | C/C=C(/C)C(=O)O[C@H]1C=C(C)C[C@H](OC(=O)c2ccc(O)cc2)C2[C@](O)(C(C)C)CC[C@@]21C (stereo partly drawn) | 2.38% [at 30.2 µM] (inactive) | 
25 | CC(C)C(C#N)O[C@@H]1O[C@H](CO[C@@H]2OC[C@](O)(CO)[C@H]2O)[C@@H](O)[C@H](O)[C@H]1O (stereo partly drawn) | -9.42% (inactive) | 
26 | CC(C)C(C(=O)N1CCCC1C(=O)O)N(C)C(=O)C(O)Cc1ccccc1 (stereo not drawn) (H-[PhLac]-[NMeV]-Pro-OH; configuration not given here) | 3.88% (inactive) | 
27 | CC1=CC(=O)CC(C)(CO[C@@H]2O[C@H](CO)[C@@H](O)[C@H](O)[C@H]2O)C1(O)/C=C/C(C)=C/C(=O)O (stereo partly drawn) | 1.4% (inactive) | 
28 | Cc1cc(Nc2ncc(Cl)c(Nc3ccccc3S(=O)(=O)C(C)C)n2)c(OC(C)C)cc1C1CCNCC1 |  | inactive
